Experiments:
Assay in all cases: log2 ratio of Biotin-Ahx-Ub-VS probe labelling (fragment/DMSO); higher = less target engagement (more negative = stronger competition), active = hit call of the paper (q ≤ 0.05, log2 ratio ≤ -1)
Conditions in all cases: compound concentration: 200 uM; treatment time: 3 h
USP34 = USP34 (UniProt Q70CQ2)
Procedure, shortened: (§1)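 The table lists average log2 ratios of fragment over vehicle, from an unpaired t-test on global-median-normalised Spectronaut label-free quantities. Proteins with ≥2 unique peptides were used. Samples were HEK293T lysate (495 µg) treated in triplicate with fragment at 200 µM or vehicle for 3 h, then with Biotin-Ahx-Ub-VS (0.5 µM final) for 1 h, with labelled DUBs NeutrAvidin-enriched and run by diaPASEF LC-MS/MS.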

USP36 = target: T1, USP36 (UniProt Q9P275)
T1 sequence (whole entry): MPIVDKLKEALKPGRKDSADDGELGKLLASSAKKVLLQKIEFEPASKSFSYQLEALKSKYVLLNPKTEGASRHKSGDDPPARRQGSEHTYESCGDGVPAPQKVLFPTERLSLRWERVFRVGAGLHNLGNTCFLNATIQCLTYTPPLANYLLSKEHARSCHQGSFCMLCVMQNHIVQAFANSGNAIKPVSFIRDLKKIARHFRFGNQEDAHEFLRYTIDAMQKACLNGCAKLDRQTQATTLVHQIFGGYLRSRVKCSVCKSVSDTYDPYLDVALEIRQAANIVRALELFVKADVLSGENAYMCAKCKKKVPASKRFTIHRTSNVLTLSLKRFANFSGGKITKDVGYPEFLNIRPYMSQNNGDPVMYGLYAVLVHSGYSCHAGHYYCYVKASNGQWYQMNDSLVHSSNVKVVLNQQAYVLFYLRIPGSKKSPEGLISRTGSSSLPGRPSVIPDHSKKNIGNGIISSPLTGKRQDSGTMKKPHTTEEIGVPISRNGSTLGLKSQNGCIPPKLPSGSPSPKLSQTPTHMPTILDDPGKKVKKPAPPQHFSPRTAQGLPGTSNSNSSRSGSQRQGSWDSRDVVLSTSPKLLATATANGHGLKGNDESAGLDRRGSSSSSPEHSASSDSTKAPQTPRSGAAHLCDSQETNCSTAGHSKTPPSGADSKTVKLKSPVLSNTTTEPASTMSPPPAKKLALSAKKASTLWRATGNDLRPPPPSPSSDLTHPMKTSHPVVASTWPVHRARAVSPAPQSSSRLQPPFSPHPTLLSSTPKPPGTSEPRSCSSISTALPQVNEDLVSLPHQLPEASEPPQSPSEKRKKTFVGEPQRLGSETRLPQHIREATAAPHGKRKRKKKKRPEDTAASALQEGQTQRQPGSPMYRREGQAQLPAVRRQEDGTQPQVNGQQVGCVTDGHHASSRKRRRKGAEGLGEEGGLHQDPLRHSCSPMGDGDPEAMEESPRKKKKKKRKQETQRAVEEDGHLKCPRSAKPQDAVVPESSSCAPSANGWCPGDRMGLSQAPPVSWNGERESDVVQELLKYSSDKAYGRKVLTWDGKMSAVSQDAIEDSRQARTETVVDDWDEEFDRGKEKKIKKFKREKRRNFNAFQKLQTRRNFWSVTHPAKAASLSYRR
Procedure, shortened: as §1

USP38 = target: T2, USP38 (UniProt Q8NB14)
T2 sequence (whole entry): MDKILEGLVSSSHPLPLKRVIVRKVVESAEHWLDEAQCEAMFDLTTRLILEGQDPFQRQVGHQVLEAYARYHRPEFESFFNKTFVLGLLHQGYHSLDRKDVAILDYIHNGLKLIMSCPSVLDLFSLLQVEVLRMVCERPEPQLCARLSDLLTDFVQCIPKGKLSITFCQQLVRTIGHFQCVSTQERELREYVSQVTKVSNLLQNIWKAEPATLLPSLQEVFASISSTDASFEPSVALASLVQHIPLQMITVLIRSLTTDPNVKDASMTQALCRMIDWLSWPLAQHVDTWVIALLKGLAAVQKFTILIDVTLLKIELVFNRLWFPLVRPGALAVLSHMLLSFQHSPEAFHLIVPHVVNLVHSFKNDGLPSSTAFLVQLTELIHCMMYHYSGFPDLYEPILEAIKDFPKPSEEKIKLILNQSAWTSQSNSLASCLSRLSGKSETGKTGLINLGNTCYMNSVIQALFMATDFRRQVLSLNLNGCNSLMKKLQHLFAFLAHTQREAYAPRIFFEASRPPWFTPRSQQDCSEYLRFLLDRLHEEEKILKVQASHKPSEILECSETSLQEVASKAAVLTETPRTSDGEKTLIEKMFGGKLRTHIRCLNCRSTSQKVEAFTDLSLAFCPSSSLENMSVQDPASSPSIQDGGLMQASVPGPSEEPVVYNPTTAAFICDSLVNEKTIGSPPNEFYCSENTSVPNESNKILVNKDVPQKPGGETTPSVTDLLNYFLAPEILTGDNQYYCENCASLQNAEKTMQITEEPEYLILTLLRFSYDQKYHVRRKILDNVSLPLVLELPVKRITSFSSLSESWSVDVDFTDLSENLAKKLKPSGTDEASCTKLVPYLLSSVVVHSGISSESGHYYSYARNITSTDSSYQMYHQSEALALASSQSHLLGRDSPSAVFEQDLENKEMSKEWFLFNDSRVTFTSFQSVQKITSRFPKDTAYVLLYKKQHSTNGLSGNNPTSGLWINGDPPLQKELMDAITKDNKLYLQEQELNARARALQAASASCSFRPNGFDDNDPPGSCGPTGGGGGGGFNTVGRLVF
Procedure, shortened: as §1

USP39 = target: T3, USP39 (UniProt Q53GS9)
T3 sequence (whole entry): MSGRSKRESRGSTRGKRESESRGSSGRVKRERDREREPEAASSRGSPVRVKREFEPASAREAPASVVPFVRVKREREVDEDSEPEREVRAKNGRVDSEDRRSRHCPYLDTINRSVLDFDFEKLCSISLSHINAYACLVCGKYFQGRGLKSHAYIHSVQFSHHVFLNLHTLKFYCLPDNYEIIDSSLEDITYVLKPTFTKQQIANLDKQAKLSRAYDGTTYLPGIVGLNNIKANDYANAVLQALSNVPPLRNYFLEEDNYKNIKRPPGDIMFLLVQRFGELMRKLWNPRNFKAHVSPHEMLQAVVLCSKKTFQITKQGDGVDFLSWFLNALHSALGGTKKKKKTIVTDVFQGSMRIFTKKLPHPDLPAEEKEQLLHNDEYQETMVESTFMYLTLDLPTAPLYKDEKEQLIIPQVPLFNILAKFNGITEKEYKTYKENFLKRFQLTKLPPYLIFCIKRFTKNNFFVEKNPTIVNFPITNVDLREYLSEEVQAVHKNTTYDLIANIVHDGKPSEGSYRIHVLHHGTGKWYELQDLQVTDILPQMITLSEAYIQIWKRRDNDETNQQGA
Procedure, shortened: as §1

USP4 = target: T4, USP4 (UniProt Q13107)
T4 sequence (whole entry): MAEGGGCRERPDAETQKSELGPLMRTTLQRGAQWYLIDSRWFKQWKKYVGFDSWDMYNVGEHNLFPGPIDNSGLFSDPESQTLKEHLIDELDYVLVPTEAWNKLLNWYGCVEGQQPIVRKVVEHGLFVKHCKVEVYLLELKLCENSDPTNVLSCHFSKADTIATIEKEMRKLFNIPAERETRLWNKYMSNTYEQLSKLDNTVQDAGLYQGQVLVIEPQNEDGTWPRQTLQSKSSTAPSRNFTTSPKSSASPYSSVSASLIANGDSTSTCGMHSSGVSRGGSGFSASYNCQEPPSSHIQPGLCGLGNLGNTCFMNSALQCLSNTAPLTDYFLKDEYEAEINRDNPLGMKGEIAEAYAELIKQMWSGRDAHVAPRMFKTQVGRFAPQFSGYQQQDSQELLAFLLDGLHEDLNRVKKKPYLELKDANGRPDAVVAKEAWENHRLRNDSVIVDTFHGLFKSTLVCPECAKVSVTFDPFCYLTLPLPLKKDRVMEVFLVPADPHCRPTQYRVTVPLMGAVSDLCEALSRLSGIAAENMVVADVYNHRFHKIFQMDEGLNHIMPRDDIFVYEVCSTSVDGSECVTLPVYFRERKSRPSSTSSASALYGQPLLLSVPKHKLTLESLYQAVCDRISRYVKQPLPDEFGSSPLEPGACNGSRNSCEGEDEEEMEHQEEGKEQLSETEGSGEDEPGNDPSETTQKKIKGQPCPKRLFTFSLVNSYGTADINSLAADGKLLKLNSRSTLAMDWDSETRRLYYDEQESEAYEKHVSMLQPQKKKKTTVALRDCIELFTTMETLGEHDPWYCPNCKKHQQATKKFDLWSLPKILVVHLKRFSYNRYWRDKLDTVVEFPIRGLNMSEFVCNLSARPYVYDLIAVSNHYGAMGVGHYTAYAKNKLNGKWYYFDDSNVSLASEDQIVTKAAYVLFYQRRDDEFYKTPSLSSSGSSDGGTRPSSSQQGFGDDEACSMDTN
Procedure, shortened: as §1

Measured: log2 ratio of Biotin-Ahx-Ub-VS probe labelling

Sequence of USP34 (Q70CQ2 whole entry, the tested form may be a part): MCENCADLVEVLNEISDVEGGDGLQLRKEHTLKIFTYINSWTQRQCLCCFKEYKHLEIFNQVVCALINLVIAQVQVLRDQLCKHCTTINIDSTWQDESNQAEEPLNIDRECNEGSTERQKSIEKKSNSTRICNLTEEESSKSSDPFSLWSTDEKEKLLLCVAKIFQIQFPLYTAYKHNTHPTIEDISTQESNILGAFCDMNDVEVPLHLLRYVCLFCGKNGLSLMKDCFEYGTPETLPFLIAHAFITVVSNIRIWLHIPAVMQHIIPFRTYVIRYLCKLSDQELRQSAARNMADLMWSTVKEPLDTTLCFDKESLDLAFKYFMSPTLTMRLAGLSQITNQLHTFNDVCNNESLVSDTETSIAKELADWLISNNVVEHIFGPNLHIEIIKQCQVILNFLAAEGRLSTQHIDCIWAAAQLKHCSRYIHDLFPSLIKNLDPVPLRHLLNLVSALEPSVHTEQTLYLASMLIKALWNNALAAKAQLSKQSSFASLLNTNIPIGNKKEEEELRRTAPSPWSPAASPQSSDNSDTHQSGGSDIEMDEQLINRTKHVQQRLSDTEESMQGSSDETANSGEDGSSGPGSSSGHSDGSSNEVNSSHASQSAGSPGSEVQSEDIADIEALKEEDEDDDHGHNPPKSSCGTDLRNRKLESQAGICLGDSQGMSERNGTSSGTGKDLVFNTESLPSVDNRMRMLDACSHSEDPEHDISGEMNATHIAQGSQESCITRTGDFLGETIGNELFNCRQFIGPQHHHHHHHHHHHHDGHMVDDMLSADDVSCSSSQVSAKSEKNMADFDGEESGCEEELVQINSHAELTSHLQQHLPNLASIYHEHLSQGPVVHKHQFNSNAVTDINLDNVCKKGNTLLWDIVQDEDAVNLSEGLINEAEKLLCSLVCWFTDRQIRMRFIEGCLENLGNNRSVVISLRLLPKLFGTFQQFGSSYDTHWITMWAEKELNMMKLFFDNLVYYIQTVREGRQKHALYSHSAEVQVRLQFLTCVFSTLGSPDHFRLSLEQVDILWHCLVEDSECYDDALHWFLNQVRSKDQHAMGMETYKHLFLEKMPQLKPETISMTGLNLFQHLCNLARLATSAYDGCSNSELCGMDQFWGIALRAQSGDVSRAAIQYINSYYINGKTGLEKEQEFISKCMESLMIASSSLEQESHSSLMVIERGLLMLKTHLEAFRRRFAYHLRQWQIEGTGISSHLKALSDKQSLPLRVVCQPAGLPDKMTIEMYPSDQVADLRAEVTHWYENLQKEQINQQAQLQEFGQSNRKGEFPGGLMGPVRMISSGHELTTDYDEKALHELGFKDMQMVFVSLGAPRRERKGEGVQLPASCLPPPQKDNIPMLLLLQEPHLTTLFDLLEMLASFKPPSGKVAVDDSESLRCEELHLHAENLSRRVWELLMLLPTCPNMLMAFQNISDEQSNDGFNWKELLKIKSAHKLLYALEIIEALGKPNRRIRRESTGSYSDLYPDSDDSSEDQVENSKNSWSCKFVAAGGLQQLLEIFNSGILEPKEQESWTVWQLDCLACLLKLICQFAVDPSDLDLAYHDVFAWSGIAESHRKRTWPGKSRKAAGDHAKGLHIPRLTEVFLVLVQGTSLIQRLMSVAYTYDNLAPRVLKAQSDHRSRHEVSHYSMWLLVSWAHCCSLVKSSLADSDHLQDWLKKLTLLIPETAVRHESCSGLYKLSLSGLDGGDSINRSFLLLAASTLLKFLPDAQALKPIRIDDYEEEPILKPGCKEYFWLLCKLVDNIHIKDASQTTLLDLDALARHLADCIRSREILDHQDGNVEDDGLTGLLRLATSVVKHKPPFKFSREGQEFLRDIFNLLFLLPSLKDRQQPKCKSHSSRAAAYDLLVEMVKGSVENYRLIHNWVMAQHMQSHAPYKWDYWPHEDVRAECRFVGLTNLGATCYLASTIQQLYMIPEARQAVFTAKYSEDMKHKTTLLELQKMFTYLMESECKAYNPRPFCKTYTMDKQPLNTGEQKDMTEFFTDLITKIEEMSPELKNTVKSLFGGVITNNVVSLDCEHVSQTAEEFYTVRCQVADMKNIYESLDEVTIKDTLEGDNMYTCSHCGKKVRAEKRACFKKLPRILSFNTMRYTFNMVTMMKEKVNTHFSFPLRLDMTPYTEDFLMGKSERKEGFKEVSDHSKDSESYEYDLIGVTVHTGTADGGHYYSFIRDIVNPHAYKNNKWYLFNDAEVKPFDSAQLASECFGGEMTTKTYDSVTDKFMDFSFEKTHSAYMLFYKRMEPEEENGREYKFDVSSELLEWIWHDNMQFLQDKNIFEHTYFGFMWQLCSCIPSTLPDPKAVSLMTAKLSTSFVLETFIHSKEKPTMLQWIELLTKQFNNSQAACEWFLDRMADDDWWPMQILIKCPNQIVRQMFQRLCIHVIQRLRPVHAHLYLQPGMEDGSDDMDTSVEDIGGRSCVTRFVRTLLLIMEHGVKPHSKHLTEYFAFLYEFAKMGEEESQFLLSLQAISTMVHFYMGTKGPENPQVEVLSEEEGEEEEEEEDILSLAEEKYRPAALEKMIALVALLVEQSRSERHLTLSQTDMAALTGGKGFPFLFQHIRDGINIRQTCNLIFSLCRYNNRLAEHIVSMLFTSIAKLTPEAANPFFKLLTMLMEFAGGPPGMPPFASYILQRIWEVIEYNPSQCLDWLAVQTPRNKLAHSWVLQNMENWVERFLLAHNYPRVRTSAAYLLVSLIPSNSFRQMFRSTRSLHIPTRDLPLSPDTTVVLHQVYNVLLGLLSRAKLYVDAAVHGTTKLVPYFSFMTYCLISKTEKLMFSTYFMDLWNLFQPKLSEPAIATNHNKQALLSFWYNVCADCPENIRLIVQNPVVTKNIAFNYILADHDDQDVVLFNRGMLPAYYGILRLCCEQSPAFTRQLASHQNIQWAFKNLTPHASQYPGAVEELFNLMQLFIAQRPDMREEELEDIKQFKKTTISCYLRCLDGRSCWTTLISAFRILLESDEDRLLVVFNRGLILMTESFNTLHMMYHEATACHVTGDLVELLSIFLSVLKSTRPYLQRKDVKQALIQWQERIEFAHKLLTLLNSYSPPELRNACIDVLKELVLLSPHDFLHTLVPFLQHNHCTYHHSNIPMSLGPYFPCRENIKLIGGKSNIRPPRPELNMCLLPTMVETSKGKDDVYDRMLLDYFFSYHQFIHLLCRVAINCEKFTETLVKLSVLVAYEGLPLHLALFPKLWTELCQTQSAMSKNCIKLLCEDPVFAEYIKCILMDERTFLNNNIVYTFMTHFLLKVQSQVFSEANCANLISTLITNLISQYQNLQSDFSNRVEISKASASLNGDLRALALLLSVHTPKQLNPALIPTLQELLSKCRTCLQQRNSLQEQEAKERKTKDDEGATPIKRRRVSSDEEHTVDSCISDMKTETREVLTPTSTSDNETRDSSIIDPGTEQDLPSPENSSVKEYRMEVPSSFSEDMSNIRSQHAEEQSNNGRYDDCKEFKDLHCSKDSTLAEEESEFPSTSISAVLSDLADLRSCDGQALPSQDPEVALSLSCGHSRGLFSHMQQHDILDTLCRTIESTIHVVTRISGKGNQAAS

CN1c2ccccc2C(NC(=O)CCl)CS1(=O)=O (stereo not given)
inactive: USP34 -0.111 | USP36 -0.287 | USP38 -0.071 | USP39 0.00949 | USP4 0.0683

Reference: the supplement of paper PMC11732987, “Enantioselective OTUD7B fragment discovery through chemoproteomics screening and high-throughput optimisation” (Communications Chemistry, 2025)
